Pf growth 96h: P. falciparum growth inhibition at 96 hour, primary screen for plastid delayed-death inhibitors; AID 504834; P. falciparum luciferase reporter growth, 96 h; 6.9% of 320,000 active; Potency, µM (titrated, usually from 28.7 µM), without a hit: top-dose activity change, negative = inhibition, most hits filed as inhibitors; active = well fitted inhibition curve with a large enough effect; inconclusive = small, poorly fitted or top-dose-only effect, or another doubt; inactive = no such curve, though single readings can be large or run the other way; also: potency is read from the fitted curve at half-maximal effect; % is scaled to controls: 0 for no effect and ±100 for the full control effect
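P. falciparum expressing integrated firefly luciferase grown in erythrocytes (2% hematocrit, 0.05% parasitemia final) with compounds for 96 hours at 37 C, 5% CO2. Growth inhibition read as loss of luminescence after adding luciferase detection reagent.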
NS1 inh: inhibitors of influenza NS1 protein function; Potency, µM (series often up to 46.1 µM), for the others: at the highest dose activity, positive = more growth; 0.4% of 270,000 active; AID 2326; also: potency is read from the fitted curve at half-maximal effect; actives are rising curves; nearly all actives have a fitted effect of over 50% in size
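S. cerevisiae expressing influenza A NS1, grown in glucose, washed, then diluted 1:100 into pH 6.0 -URA galactose medium with 23 nl compound. Growth recovery read as OD600; NS1-free strain serves as control.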
Cycloheximide cs: counter-screen for Shiga toxin inhibitors: cycloheximide protein synthesis inhibition; max response, %; 12% of 300,000 active; cell reporter, cycloheximide protein synthesis inhibition counterscreen; AID 2314; in the data active = max response mostly above about 13%, no sharp cut-off; inactive = mostly below about 14%; also: read at 38.3 µM for the half of the compounds with a filed dose; 0% is about no effect
Shiga toxin inh: inhibitors of Shiga toxin in Vero cells | Vero cells, Shiga toxin protein synthesis inhibition reporter | inhibition, % at 38.7 µM | 9.2% of 290,000 active; in the data active = inhibition mostly above about 28%, no sharp cut-off; inactive = mostly below about 43%; also: 0% is about no effect
Pf growth 48h: inhibits P. falciparum growth in the first generation, 48 h | 5.9% of 310,000 active | Potency, µM (titrated, usually from 28.7 µM), inactives show at the highest dose activity change, negative = inhibition, most hits filed as inhibitors | P. falciparum luciferase growth in erythrocytes, 48 h; active = well fitted inhibition curve with a large enough effect; inconclusive = small, poorly fitted or top-dose-only effect, or another doubt; inactive = no such curve, though single readings can be large or run the other way; also: potency is read from the fitted curve at half-maximal effect; % is scaled to controls: 0 for no effect and ±100 for the full control effect
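Luciferase-expressing P. falciparum in infected erythrocytes (2% hematocrit, 0.1% parasitemia final) in RPMI 1640/0.5% Albumax were exposed to compound for 48 hours at 37 C, 5% CO2; growth read as luminescence.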
SARS PLpro yeast: blocks SARS-CoV papain-like protease in a yeast assay | S. cerevisiae expressing SARS-CoV PLpro, growth rescue | Potency, µM (highest dose often 32.9 µM), without a hit: at the highest dose activity, positive = growth rescue, usual class: activators | 0.19% of 330,000 active | AID 485353; also: potency is read from the fitted curve at half-maximal effect; 0% is about no effect; nearly all actives have a fitted effect of over 55% in size
Active calls of the source: *; ? = inconclusive; . = no result shown. This is a sample that favours compounds with a hit; in the whole collection about 21% have one here. Unless noted, calls follow the shape of the full dose curve.

SMILES	Pf growth 96h	NS1 inh	Cycloheximide cs	Shiga toxin inh	Pf growth 48h	SARS PLpro yeast
COc1ccccc1N1CCN(C(=O)c2sc3nc(C)nc(N4CCN(c5ccccn5)CC4)c3c2C)CC1	33%	-19%	-4	-16	?	-11%
Oc1c(Cl)cc(Cl)cc1/C=N/Nc1ncc(Br)cn1	15µM*	.	6	-3	0.093µM*	-2%
O=C(CSc1nccn1-c1cccc(Cl)c1)NO	?	.	-4	-9	0.74µM*	4%
Cc1cccc(C)c1NC(=S)N(CCN(C)C)Cc1cccs1	?	.	-4	13	-3%	0%
CC(/C=C/C=C/c1ccccc1)=N/NC(=O)c1ccc2c(c1)OCCO2	0%	-1%	31*	63*	26%	0%
Cn1nc(C(F)(F)F)c(-c2ccc(F)cc2)c1NC(=O)Nc1ccc(F)cc1	0.47µM*	2%	2	-6	0.83µM*	0%
Cc1ccccc1N1C(=O)NC(=O)/C(=C/c2ccc(N3CCOCC3)o2)C1=O	-6%	3%	-1	-8	2%	0%
CCC(Sc1nc(C)cc(=O)[nH]1)C(=O)Nc1nc2c(s1)CCCC2 (stereo not given)	?	1%	15*	42*	33%	1%
CCOc1ccccc1N1CCN(C(=O)c2ccc(Cl)c(S(=O)(=O)N3CCCCC3)c2)CC1	5.2µM*	.	.	.	12µM*	0%
O=C(NC1CCc2ccccc21)c1cc(COc2ccc(F)cc2F)on1 (stereo not given)	0%	2%	-3	29	30%	0%
CC(C)C[C@H](NC(=O)[C@H](CC(C)C)NC(=O)[C@@H](Cc1c[nH]c2ccccc12)NC(=O)[C@H](Cc1ccccc1)NC(=O)[C@@H](Cc1c[nH]c2ccccc12)NC(=O)[C@H](CCC(N)=O)NC(=O)[C@H](CCC(N)=O)NC(=O)[C@@H]1CCCN1C(=O)[C@H](CCCCN)NC(=O)[C@@H]1CCCN1C(=O)[C@@H](CCCNC(=N)N)NC(=O)[C@@H]1CCCN1C(=O)CNC(=O)[C@H](CC(C)C)NC(=O)[C@H](CC(C)C)NC(=O)[C@H](Cc1ccc(O)cc1)NC(=O)CNC(=O)[C@H](C)NC(=O)[C@H](CO)NC(=O)[C@H](CC(N)=O)NC(=O)[C@H](CC(C)C)NC(=O)[C@@H](NC(=O)[C@H](Cc1c[nH]c2ccccc12)NC(=O)CN)[C@@H](C)O)C(N)=O	.	.	-4	-4	.	.
Cc1cc(N2CCN(c3ccccc3)CC2)nc(-c2ccccc2O)n1	-18%	-97%	8	-3	.	-9%
O=C(CCN1C(=O)/C(=C\c2ccccc2Cl)SC1=S)Nc1cccnc1	?	19%	-4	0	8%	13%
O=C(COc1ccccc1)OCC(=O)c1c[nH]c2ccccc12	?	.	.	.	-24%	-1%
CCOC(=O)c1c(NC(=O)c2cc(C)oc2C)sc(C(=O)Nc2ccc(Cl)cc2)c1C	?	14%	24*	40	?	1%
CCc1cc(C(=O)N/N=C/c2ccc(O)cc2O)c2ccccc2n1	-8%	4%	2	-13	?	.
Cc1cc(N2C(=O)C(O)=C(C(=O)c3cc4ccccc4o3)C2c2ccc(Cl)cc2)no1 (stereo not given)	?	2%	2	-4	?	1%
Cc1c(C(=O)NC(=S)NCC(C)C)oc2ccccc12	40%	0%	17*	35	26%	-10%
CN(C)S(=O)(=O)c1cccc(NC(=O)CN2C(=O)NC(Cc3c[nH]c4ccccc34)C2=O)c1 (stereo not given)	-29%	-2%	17	-13	-5%	1%
O=C([C@H](Cc1ccccc1)N1C(=O)c2ccccc2C1=O)N1CCOCC1	-1%	-10%	7	-22	22%	-8%
NC(=O)c1ccc(NC(=O)CSc2nncn2-c2ccccc2)cc1	17%	9%	-7	-5	5%	-1%
Cc1cccc(NC(=S)NC(=O)c2cccs2)n1	12%	-2%	24*	115*	-4%	19%
O=C(O)c1ccc(/C=N/NC(=O)c2cc3ccccc3cc2O)cc1	.	.	.	.	.	9%
c1ccc(CN(Cc2ccco2)C(c2ccncc2)c2nnnn2C2CCCC2)cc1 (stereo not given)	10µM*	?	1	-4	?	-5%
O=C(CCC(=O)c1ccc(F)cc1)NCC1(N2CCCCC2)CCCCC1	?	.	.	.	?	-16%
SMILES	Pf growth 96h	NS1 inh	Cycloheximide cs	Shiga toxin inh	Pf growth 48h	SARS PLpro yeast
CO/N=C/c1ccc(N2CCCC2)c([N+](=O)[O-])c1	47%	.	31*	53	233%	-1%
Cc1ccc(NC(=O)Cn2c(=O)oc3cc(S(=O)(=O)N4CCC(C)CC4)ccc32)cc1C	24%	14%	-5	-4	.	-9%
COCCSc1nnc(NC(=O)c2ccco2)s1	?	-33%	20*	36	53%	-9%
COc1ccc(-c2cc3cc(OC)c(OC)cc3c(C)n2)cc1C	10µM*	3%	12	37	?	-4%
CC(C)(C)C(=O)NC(=S)Nc1sc2c(c1C#N)CCCCC2	19%	14%	19*	38	19%	-28%
COc1ccc(CNC(=O)N2CCc3ccccc3C2)cc1Cl	3%	-36%	14*	-1	12%	2%
CC1(C)Cc2c(sc(NC(=O)C(=O)N3CCCCC3)c2C(N)=O)CO1	-28%	11%	8	14	10%	5%
COc1ccccc1-n1c(SC)nc(O)cc1=O	-1%	?	-3	14	.	-3%
O=S(=O)(c1ccc(F)cc1)N1CCCc2ccccc21	1.7µM*	-23%	31*	.	29%	-8%
O=[N+]([O-])c1ccc(S(=O)(=O)N2CCN=C2SCc2cccnc2)cc1	3%	.	15	-1	-17%	1%
CCN(C[C@H]1N[C@@](Cc2ccccc2)(C(=O)OC)[C@H]2C(=O)N(C)C(=O)[C@@H]12)C(=O)Nc1ccccc1	.	.	.	.	.	9%
CN1CCC(CNC(=O)Nc2csc3ccccc23)CC1	59%	5%	25	36	0%	-2%
CCOc1ccc(C(=O)N2CCN(CC(=O)N3CCCC3)CC2)cc1OCC	3%	.	.	.	0%	-6%
Cc1cccc2c(C(=O)Nc3ccc(Br)cc3)cc(-c3ccccn3)nc12	?	0%	15	-8	14%	0%
O=C(CCCN1C(=O)/C(=C/c2ccccc2Cl)SC1=S)NNC(=O)c1ccccc1	1.9µM*	-6%	-8	-11	?	8%
CCOc1ccc(-c2c(=O)n(OCc3ccc([N+](=O)[O-])cc3)c3ccccc3[n+]2[O-])cc1	12µM*	29%	10	13	40%	3%
COc1ccc(OC(=O)c2cccc([N+](=O)[O-])c2)c(C(=O)/C=C/c2cccs2)c1	.	8%	19*	17	.	-6%
CCOc1ccc2nc(N(CCN(CC)CC)C(=O)c3ccc([N+](=O)[O-])cc3)sc2c1	0%	.	-2	-15	-21%	0%
Nc1cc(-c2ccc(Br)cc2)[nH]n1	1.9µM*	?	11*	25	56%	-12%
Cc1ccc(C(=O)CNc2ccc(Cl)cc2)cc1	?	.	42*	86*	98%	-16%
C=CCn1c(SCC(=O)c2ccc(Cl)cc2)nnc1-c1ccc2c(c1)OCO2	12µM*	13%	16	6	?	5%
CC(C)C[C@H](NC(=O)[C@H](CC(C)C)NC(=O)[C@H](Cc1ccccc1)NC(=O)[C@@H](N)CO)C(=O)N[C@@H](CCCN=C(N)N)C(=O)N[C@@H](CC(N)=O)C(=O)O	.	.	-2	-6	.	.
Cn1c(SCC(=O)N2CC(=O)Nc3ccccc32)nc2ccccc2c1=O	?	.	.	.	?	-4%
COc1cc(/C=N\NC(=O)c2ccc(C)nc2)ccc1OC(=O)c1cccc(F)c1	7%	8%	-3	-2	48%	-2%
Cc1ccc(C)c(C(=O)COC(=O)CN2C(=O)C3C4C=CC(C4)C3C2=O)c1 (stereo not given)	-6%	?	16	-6	-22%	3%

High-throughput results: PubChem, National Center for Advancing Translational Sciences (NCATS)
